# Sampled rows, rich in hits. Any-hit rate of the full collection: about 6.4%.
# RORg inh = qHTS for inhibitors of ROR gamma transcriptional activity | Nuclear receptor ROR-gamma (Mus musculus), P51450 | Drosophila S2 Gal4-RORgamma UAS-luciferase reporter, 20 h | Potency, µM (highest dose often 53.6 µM), usual class: inhibitors | 310,000 tested, 5.4% active; note: nearly all actives have a fitted effect of over 60% in size
# Target sequence (P51450 whole entry, looked up, the tested form may be a part): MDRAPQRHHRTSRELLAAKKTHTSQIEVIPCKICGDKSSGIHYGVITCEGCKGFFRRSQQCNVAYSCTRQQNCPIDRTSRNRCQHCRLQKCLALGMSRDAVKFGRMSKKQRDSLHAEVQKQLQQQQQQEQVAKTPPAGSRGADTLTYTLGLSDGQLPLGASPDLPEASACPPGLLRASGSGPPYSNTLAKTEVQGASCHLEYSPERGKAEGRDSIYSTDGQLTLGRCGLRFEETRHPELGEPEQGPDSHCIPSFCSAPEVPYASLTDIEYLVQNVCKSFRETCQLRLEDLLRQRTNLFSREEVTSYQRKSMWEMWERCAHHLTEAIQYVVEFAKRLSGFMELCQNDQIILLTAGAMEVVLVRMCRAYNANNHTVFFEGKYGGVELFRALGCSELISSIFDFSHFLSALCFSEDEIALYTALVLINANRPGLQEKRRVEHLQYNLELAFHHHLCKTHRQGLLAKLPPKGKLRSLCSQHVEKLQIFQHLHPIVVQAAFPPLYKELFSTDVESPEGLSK
#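 Stably transfected Drosophila Schneider cells are the test system, with ROR gamma fused to Gal4 and luciferase under UAS control; luminescence is read after 20 hr of 700 uM copper sulfate induction at ambient temperature.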
# KinaseGlo FLuc = Counterscreen for Luciferase (Kinase-Glo TM) Inhibition; Potency, µM (titrated, usually from 38.3 µM), most hits filed as inhibitors; Kinase-Glo luciferase, ATP luminescence, 8 min; Luciferin 4-monooxygenase (Photuris pensylvanica), Q27757; 200,000 tested, 0.28% active; note: nearly all actives have a fitted effect of over 60% in size
#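 Compound is pinned into ATP-containing buffer (10 uM ATP, imidazole pH 7.2, 7 mM MgCl2). Kinase-Glo luciferase reagent is then added. Light output is recorded following an 8-min room-temperature incubation.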
# Gal4-VP16 FLuc = VP16 counterscreen qHTS for inhibitors of ROR gamma transcriptional activity; 310,000 tested, 3.5% active; Potency, µM (series often up to 53.6 µM), hits mostly inhibitors; Drosophila S2 Gal4-VP16 UAS-luciferase, luminescence, 20 h;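 note: Gal4-VP16 expression switched on by copper sulfate through the metallothionein promoter; nearly all actives have a fitted effect of over 50% in size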
# Hits are given with their value; 0 = inactive; ? = inconclusive; - = no result given; [ ] = dose if it differs, or a comment. Calls come from the whole dose curve; as a rule, active = well fitted curve in the direction sought with a large enough effect; inconclusive = small, poorly fitted or top-dose-only effect, or another doubt; inactive = no such curve, though single readings can be large; an effect the other way counts as inactive or inconclusive.
SMILES,RORg inh,KinaseGlo FLuc,Gal4-VP16 FLuc
CC(C)=C1C(=O)C(c2ccccc2)=C2CN3C(=O)N(CCc4ccccc4)C(=O)[C@]3(C)[C@H]21,0,0,0
COc1ccc(-c2cnnc(N/N=C/c3ccc(O)cc3)n2)cc1,0,0,0
CC(C)(C)C(=O)/C=C/c1ccc(Oc2ccccc2)cc1,?,-,0
CCN(CC)c1ccc(/C=N/NC(=O)c2ccc(Br)o2)cc1,?,0,?
Cc1ccc2c(Cl)cc(Cl)c(OCC(=O)Nc3cccc(S(=O)(=O)N(C)C)c3)c2n1,5.01µM,0,10µM
COc1ccc(/C=C/C(=O)c2cc(Cl)ccc2O)c(OC)c1,0,-,0
Cc1c(NC(=O)c2ccc(C(C)(C)C)cc2)cccc1[N+](=O)[O-],?,0,?
CC(=O)c1sc(Nc2cccc(C)c2)nc1C,0,0,?
COc1ccccc1NC(=S)N(CCCN1CCOCC1)Cc1cn(C)c2ccccc12,?,0,0
COc1ccc(CCNC(=O)CNCC2CCCCC2)cc1OC,0,-,0
CCCn1nnc(NC(=O)COc2ccc(Cl)cc2)n1,0,0,0
CCn1cc(C(=O)NCCCN2CCN(C)CC2)c(=O)c2cc(S(=O)(=O)N3CCc4ccccc4C3)ccc21,0,0,0
CC1CCCO1 (centres undefined),0,-,0
Cc1ccccc1C1CC(=O)Oc2cc(O)ccc21 (centres undefined),0,0,0
COc1ccccc1-c1nnc(NC(=O)CCS(=O)(=O)c2ccccc2)o1,10µM,-,10µM
Cc1ccc(C(=O)NCCS(=O)(=O)N2CCN(c3ccccc3F)CC2)cc1[N+](=O)[O-],0,-,0
O=C(c1ccc(-c2ccc(Cl)cc2)o1)N1CCN(c2ccc([N+](=O)[O-])cc2Cl)CC1,?,0,0[0.365 µM]
O=C(Nc1ccccc1)c1ccc2c(c1)OCCO2,?,?,0
COc1ccc(S(=O)(=O)N2CCOC2CNC(=O)C(=O)NCCc2ccc(OC)c(OC)c2)cc1 (centres undefined),?,0,?
Cc1c(N=Cc2nc3ccccc3[nH]2)c(=O)n(-c2ccccc2)n1C,0,0,0
Cc1ccc(C(=O)Nc2nc(-c3ccccc3)c(-c3ccccc3)o2)cc1,5.01µM,0,5.62µM
CSc1nc(C)c(C(=O)C[n+]2ccccc2)cc1C#N,0,-,0
COc1ccccc1-n1c(SCC(=O)c2ccc(O)cc2O)nc2cc([N+](=O)[O-])ccc21,?,0,0
COc1cc(NC(=S)NC(=O)c2ccc(C(C)(C)C)cc2)ccc1NC(=O)c1cccs1,3.16µM,0,3.55µM
COc1ccc(Oc2cc(C(F)(F)F)nc(N(C)C)n2)cc1,0,0,0
SMILES,RORg inh,KinaseGlo FLuc,Gal4-VP16 FLuc
CCOC(=O)c1c(C)[nH]c(C)c1S(=O)(=O)NCc1ccc(OCC)cc1,0,-,0
O=C1C2C3C=CC(C2C(=O)N1CN1CCOCC1)C1C2C(=O)N(CN4CCOCC4)C(=O)C2C31 (centres undefined),-,0[7.66 µM],-
Cc1ccccc1OCC(=O)NNC(=S)NC(=O)c1ccco1,13µM,0,?
Cc1cccc(C(=O)NC(=S)Nc2ccc3[nH]c(=O)[nH]c3c2)c1,0,0,0
CC1CCN(c2ccc(-c3ccc(NC(=O)C(F)(F)F)cc3)nn2)CC1,5.62µM,-,0
CCN1C(=C(C#N)C#N)C=Cc2cc(C)ccc21,0,0,0
COc1ccccc1C(=O)NCC(=O)NC(C)CCc1ccccc1 (centres undefined),6.3µM,-,14µM
Cc1ccc(C(C)(O)CS(=O)(=O)Cc2ccccc2)cc1 (centres undefined),0,-,0
Cc1n[nH]c(=S)n(/N=C/c2cccs2)c1=O,0,-,0
Oc1ccc2ccccc2c1/C=N/c1nccs1,0,0,0
Cc1cc(=O)n(Cc2ccc(OC(C)C)cc2)c(=S)[nH]1,7.94µM,0,?
Cc1ccc(NC(=O)c2ccc(Nc3c([N+](=O)[O-])cc([N+](=O)[O-])cc3[N+](=O)[O-])cc2)cc1,?,0,1.3µM
COc1ccccc1N=NC1C(=O)N(C(N)=S)N=C1C (centres undefined),?,-,3.2µM
NC(=O)c1nc(-c2cccs2)nc2c1[nH]c(=O)n2-c1ccc(F)cc1,0,0,0
CCOc1cc(C2c3c(n[nH]c3C)C(=O)N2c2ccc(C)cc2)ccc1O (centres undefined),0,0,0
O=C(NC(=S)NCCc1ccc(Cl)cc1)c1ccco1,8.91µM,0,?
Cc1ccc(C)c(/C=C/C(=O)c2ccccc(=O)c2O)c1,3.2µM,0,5µM
Cc1[nH]n(-c2ncc(-c3ccc(Cl)cc3)s2)c(=O)c1C(c1ccc(Cl)cc1)C(C#N)C#N (centres undefined),14µM,0,?
Cc1cc(Cl)ccc1C(=O)C1CCCN(C(=O)CN2CCOC2=O)C1 (centres undefined),0,-,0
Cc1ccc(C(O)(C(=O)NNc2ccccn2)c2ccc(C)cc2)cc1,10µM,0,?
CC1=CC(C)(C)N2C(=O)C3(NCCc4c3[nH]c3ccccc43)c3cc(C)cc1c32 (centres undefined),0,-,0
COC(=O)C1=C[C@@H](C(=O)OC)C2C3=C(C(=O)[C@]2(CC(C)C)NC(=O)c2ccccc2)[C@H](C)n2c(=O)n(C)c(=O)n2[C@@H]3C1 (some centres undefined),0,-,0
COc1ccc(N2CCN(S(=O)(=O)c3c(C(=O)N4CCOCC4)c(C)n(C)c3C)CC2)cc1,0,-,0
COc1ccc(C(=O)/C=C/c2ccccc2)c(O)c1,0,0,0
CCCCn1c(C)cc2c(c1=O)[C@H]1O[C@](CCCC)(Cc3c1ccc1ccccc31)O2,0[10 µM],-,0[10 µM]
SMILES,RORg inh,KinaseGlo FLuc,Gal4-VP16 FLuc
COc1cccc(/C=N/NC(=O)c2cccs2)c1,0,-,0
COc1cc2c(cc1OC)C(c1ccccc1)N(C(=O)C(C)(C)C)CC2 (centres undefined),0,-,0
C[Si](C)(C)C#Cc1ccccc1NC(=S)Nc1ccccc1,14.1µM,0,?
Cc1ccc(/C=N/NC(=O)Cc2cccs2)o1,?,0,35µM
COc1ccc(/C=C/C(=O)Nc2ccccc2C(=O)N2CCCC2)cc1,0,0,0
O=C(O)CCCC(=O)Nc1ccccc1C(=O)N1CCOCC1,0,0,0
COC(=O)c1c(/N=C/NOCc2ccc(Cl)cc2)sc2c1CCN(c1ncc(C(F)(F)F)cc1Cl)C2,0,0,0
Cc1ccc(CCN2CC(C(=O)NC3CCCCC3)CC2=O)cc1 (centres undefined),0,-,0
COc1cc(OC)cc(C(=O)NCCCNC(=O)c2cccnc2)c1,0,-,0
CC(C)(C)c1ccc(OCC(=O)NCc2ccco2)c(Br)c1,?,0,0
C/C(=N\NC(=O)C(=O)Nc1cccc(Cl)c1)c1ccncc1,?,0,5.6µM
CC(=O)N/C(N)=N/c1nc2cc(C)ccc2o1,11.2µM,-,?
Cc1ccc(C2=Nc3ccccc3N=C(C(Cl)Cl)C2)cc1,11.2µM,?,?
CCN=C1NN=C(c2ccc(C)cc2)CS1,11µM,0,?
CC(C)c1nnc(SCC(=O)NC2CCCC2)n1C,0,-,0
c1nc(NCCc2cnc[nH]2)c2[nH]cnc2n1,-,0[7.66 µM],-
N/C(=N\OC(=O)c1ccco1)c1ccccc1,?,?,0

# High-throughput results from PubChem BioAssay.
